Screening results as filed in PubChem.
Sampled rows, rich in hits. Any-hit rate of the full collection: about 1.3%.
TRPML1 agonist – activates the human TRPML1 channel; Q9GZU1; TRPML1-expressing cells, Ca2+ dye fluorescence, FDSS; 410,000 tested, 0.12% active; activation, % (concentration not given with the values); AID 624414; in the data active means activation above about 50%; inconclusive means mostly about 30% to 49%; further: 0% is about no effect
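Agonist activity was taken from a 110 s kinetic Ca2+ dye read on the FDSS after pinning compounds onto TRPML1-DL cells. The cells were seeded at 1,500/well with Tet inducer, incubated about 16 h, then dye-loaded at room temperature.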
ALOX12 inh – blocks human arachidonate 12S-lipoxygenase; P18054; purified 12hLO, xylenol orange hydroperoxide absorbance; Potency, µM (top dose mostly 108 µM), for the others: at the highest dose activity change, negative = inhibition, actives largely listed as inhibitors; 580,000 tested, 1.1% active; AID 1671190; further: potency means the concentration at half of the fitted maximal effect; on the % scale 0 is the no-effect control and ±100 the full control effect
Target sequence (P18054 whole entry, looked up): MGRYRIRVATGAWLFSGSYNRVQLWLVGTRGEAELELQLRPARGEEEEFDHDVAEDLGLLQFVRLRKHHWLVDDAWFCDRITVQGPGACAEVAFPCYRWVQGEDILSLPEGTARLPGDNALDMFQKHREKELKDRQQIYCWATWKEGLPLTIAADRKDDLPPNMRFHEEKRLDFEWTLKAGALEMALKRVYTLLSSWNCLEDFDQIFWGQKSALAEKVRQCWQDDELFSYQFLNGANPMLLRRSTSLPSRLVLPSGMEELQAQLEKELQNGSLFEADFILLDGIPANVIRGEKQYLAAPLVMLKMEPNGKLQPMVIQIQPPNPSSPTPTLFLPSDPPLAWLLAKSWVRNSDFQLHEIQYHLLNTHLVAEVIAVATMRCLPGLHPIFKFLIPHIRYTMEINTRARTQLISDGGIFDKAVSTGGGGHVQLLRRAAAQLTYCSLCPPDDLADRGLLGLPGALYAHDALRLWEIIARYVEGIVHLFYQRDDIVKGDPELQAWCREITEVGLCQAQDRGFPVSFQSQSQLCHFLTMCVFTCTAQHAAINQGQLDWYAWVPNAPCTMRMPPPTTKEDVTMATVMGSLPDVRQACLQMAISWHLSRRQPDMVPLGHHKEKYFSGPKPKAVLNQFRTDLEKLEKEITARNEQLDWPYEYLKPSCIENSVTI
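Hydroperoxide product was detected by ferrous iron/xylenol orange as the 573 to 405 nm absorbance ratio. Arachidonic acid at 40 uM (final) was turned over for 30 min at room temperature by 150 nM human 12hLO, pH 7.0 Hepes buffer, after 15 min compound preincubation.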
TRPML1 inh – blocks the human TRPML1 channel; Q9GZU1; TRPML1-inducible cells, Ca2+ dye fluorescence, FDSS; stronger effect = lower value; inhibition of EC80 agonist-evoked calcium signal; activity change, negative = inhibition, % (no concentration beside the values); 390,000 tested, 0.02% active; AID 624415; in the data active means activity change below about -50%; inconclusive means between about -30% and that limit;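 further: stimulus is agonist 54-4 at its EC80 concentration; on the % scale 0 is the no-effect control and ±100 the full control effect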
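TRPML1-DL cells, Tet-induced overnight (~16 h, 37 °C) at 1,500 cells/well, were loaded with Ca8 no-wash dye plus quencher for 45-90 min at room temperature. Compounds were pinned during FDSS kinetic reading; agonist 54-4 at EC80 (4 uM final) then added.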
Vif-APOBEC3G blk – Vif-A3G binding inhibition; Q9HC16; 410,000 tested, 0.076% active; Potency, µM (series often up to 46.1 µM), without a hit: at the highest dose activity, negative = active, most hits filed as inhibitors; HeLa A3G-eYFP + Vif (tagged APOBEC3G with the HIV-1 protein that degrades it), YFP fluorescence, overnight; further: potency means the concentration at half of the fitted maximal effect; on the % scale 0 is the no-effect control and ±100 the full control effect; nearly all actives have a fitted effect of over 60% in size
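HeLa cells stably expressing Vif and C-terminally eYFP-tagged A3G, seeded overnight at 37 deg C, then exposed to compound by pintool overnight at 37 deg C. Rise in yellow fluorescence (Ex 488/Em 500-530, Acumen) marks blocked Vif-driven A3G degradation.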
GRP78 ERSR act – induces the endoplasmic reticulum stress response in human glioma cells. U87-MG GRP78 promoter luciferase reporter, 16 h. Potency, µM, for the others: top-dose activation, usual class: activators. 420,000 tested, 0.02% active; further: potency means the concentration at half of the fitted maximal effect; series mostly up to about 76 µM; % of control where 0% means no effect; nearly all actives have a fitted effect of over 35% in size
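Stably transfected U87-MG human glioma cells carrying a GRP78-based luminescent sensor were seeded at 1000 cells/well, pin-dosed with compounds and incubated 16 h. Luciferase reagent was then added, and end-point luminescence was read after 10 min at room temperature.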
Vif-A3F inh – inhibitors of Vif-A3F interaction; HeLa A3F-eYFP + Vif (tagged APOBEC3F with the HIV-1 protein that degrades it), YFP fluorescence increase; 390,000 tested, 0.2% active; Potency, µM (highest dose often 46.1 µM), inactives show at the top dose activity, negative = active; further: potency means the concentration at half of the fitted maximal effect; % of control where 0% means no effect; nearly all actives have a fitted effect of over 65% in size
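HeLa cells stably expressing A3F-eYFP plus Vif, plated and incubated overnight at 37 deg C, then exposed to compounds overnight at 37 deg C. Blocked degradation read as raised yellow fluorescence (Ex 488/Em 500-530).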
An asterisk follows results filed as active; ? = inconclusive; . = not tested or not shown; ! = not active in a repeat; [ ] = remark or other dose. Unless noted, the call rests on the fitted dose curve; in most records, active means well fitted curve in the direction sought with a large enough effect; inconclusive means small, poorly fitted or top-dose-only effect, or another doubt; inactive means no such curve, though single readings can be large; an effect the other way counts as inactive or inconclusive.

SMILES	TRPML1 agonist	ALOX12 inh	TRPML1 inh	Vif-APOBEC3G blk	GRP78 ERSR act	Vif-A3F inh
O=C1C(NS(=O)(=O)c2ccc(Br)cc2)=C(N2CCCCC2)C(=O)c2ccccc21	76.4*	?	-19.5	2.8%	-3.8%	-2.4%
COc1cc(C(=O)NC(=S)N2CCCCCC2)cc(OC)c1OC	-0.5	-9.3%	-3.0	-4.8%	7.4%	-19.8%
Fc1cccc(-c2nc(COc3ccc(Br)cc3F)co2)c1	.	31.6µM*	.	.	.	.
N#C/C(=C\c1ccc(Cl)cc1Cl)c1nc(-c2cccc(Cl)c2)cs1	0.0	-10.9%	-9.3	2.6%	-3.1%	1.0%
NS(=O)(=O)c1ccc(NC(=S)Nc2ccn(Cc3cccc4ccccc34)n2)cc1	-0.2	22.4µM*	2.8	-13.6%	-8.5%	-3.5%
O=C(O)c1cc(-c2ccco2)nn1-c1ccc(Cl)cc1	0.0	?	-3.6	-2.1%	-5.1%	-7.0%
COC(=O)C1=C(C)N(Cc2ccccc2)C(=S)NC1c1ccc(-c2ccccc2)cc1 (stereo not drawn)	.	22.4µM*	.	.	.	.
Cc1nc(NCCc2ccc3c(c2)OCCO3)c2c3c(sc2n1)CCC3	.	-26.2%	.	.	.	.
CC(C)c1ccc(CN2C(=O)C(n3ccc4ccccc43)c3cc(Cl)ccc32)cc1 (stereo not drawn)	.	10µM*	.	.	.	.
CCN(CC)c1ccc(NC(=O)CCCOc2cccc(C)c2)cc1	1.8	39.8µM*	-4.8	-3.8%	-1.2%	6.9%
CC(=O)Nc1sc2c(c1C(=O)N1CCOCC1)CCCCC2	2.3	0.0%	12.6	0.1%	-1.0%	-7.3%
Cc1ccc(C2C3=C(CCCC3=O)Nc3nc(SCCC(C)C)[nH]c(=O)c32)o1 (stereo not drawn)	.	7.94µM*	.	.	.	.
COC(=O)CCOc1ccc(S(=O)(=O)Nc2c(F)cccc2F)cc1	.	-18.9%	.	.	.	.
COc1cccc(/C=N/NC(=O)c2cc3c(OC)c(OC)ccc3[nH]2)c1OC	2.5	-14.0%	-18.3	3.98µM*	-3.0%	4.9%
CC(C)N(C)S(=O)(=O)c1ccc(Cl)c(C(=O)NCc2ccnc(N3CCCC3)c2)c1	.	62.8%	.	.	.	.
Cn1c(-c2sc3ccccc3c2Cl)n[nH]c1=S	-0.5	14.1µM*	-1.1	-0.7%	0.7%	4.4%
CCOc1ccc(-c2nc(=S)[nH][nH]2)cc1	-0.1	25.1µM*	40.7	-0.6%	5.8%	-15.5%
Cc1ccc(/C=C/C(=O)N2CCN(S(=O)(=O)c3ccc(C)c(C)c3)CC2)o1	1.9	17.8µM*	-11.4	-7.0%	-15.3%	-20.5%
COc1ccc(CCNC(=S)NC(=O)c2cccc([N+](=O)[O-])c2)cc1OC	3.8	35.5µM*	24.6	0.4%	-5.4%	1.6%
CN1CCc2c(sc3c2C(=O)NC(c2ccco2)N3)C1 (stereo not drawn)	1.4	112.1%	-4.3	-9.4%	-2.4%	-4.7%
CN1CCN(C2=CC3=CC(=C(C#N)C#N)CCC3CC2)CC1 (stereo not drawn)	139.9*	.	-70.7*	-1.1%	-5.0%	-17.5%
CCCSc1ccccc1C(=O)Nc1cccc(C)c1C	.	25.1µM*	.	.	.	.
O=C(c1ccsc1)N(Cc1ccco1)C1CC1	.	35.5µM*	.	.	.	.
O=C(OCC(=O)N1CCCC1=O)c1cc(-c2ccco2)nc2ccccc12	.	5.62µM*	.	.	.	.
S=c1[nH]nc(-c2cccnc2)n1C1CCCCC1	0.0	-17.5%	4.2	0.0%	-1.5%	-5.7%
SMILES	TRPML1 agonist	ALOX12 inh	TRPML1 inh	Vif-APOBEC3G blk	GRP78 ERSR act	Vif-A3F inh
O=C(CCc1cccnc1)Nc1ccc(Cl)cc1F	.	4.0%	.	.	.	.
COc1cc(C(=O)COC(=O)CSc2cc(Cl)ccc2Cl)cc(OC)c1OC	.	-29.9%	.	.	.	.
Cc1ccc(OCc2ccc(C(=O)Nc3cccc(C)c3)cc2)cc1	.	17.1%	.	.	.	.
COc1ccc(/C=C2/C(=O)ON=C2C)cc1Cl	0.0	7.94µM*	10.9	-11.6%	-2.5%	3.0%
O=C(/C=C/c1ccco1)NCc1ccc(F)cc1	1.1	31.6µM*	-2.7	-2.9%	6.3%	-30.7%
Cc1cccc(NC(=S)NC(=O)c2ccc(-c3ccccc3)cc2)n1	2.4	35.5µM*	-9.8	0.3%	17.3%	2.2%
Cc1ccc(NC(=S)NCc2ccc(F)cc2)c(C)c1	-0.7	?	-3.7	2.4%	0.1%	-39.7%
COCCCn1c(C23CC4CC(CC(C4)C2)C3)n[nH]c1=S	.	?	.	-0.7%	2.0%	-5.6%
CC(C)c1ccc(C2C(C#N)=C(SCC(N)=O)NC3=C2C(=O)CCC3)cc1 (stereo not drawn)	.	44.7µM*	.	.	.	.
CCC(CC)=NNc1cccc([N+](=O)[O-])c1	1.2	?	33.4	-2.5%	0.6%	-1.4%
CC(=O)c1c(N2CCN(c3ccccn3)CC2)nc(=S)n(-c2ccccc2)c1C	0.0	?	13.2	0.1%	-2.9%	14.4%
COc1cc(/C=C(\C#N)c2nc3ccccc3s2)ccc1OCC(=O)Nc1ccccc1	2.1	.	42.2	10µM*	11.3%	?
